The nature of assay [1]: optical density shifts of acrAB sulA E. coli – strain DRC41, OD650, 48 h, E. coli filamentation inducer project, primary screen (AID 1152).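 Also: E. coli MC1000 strain DRC41 lacking acrAB efflux pump and sulA.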 The note with it: higher = more signal, called active from +8 up or from −8 down.
Assay [2] is described as follows: probe aLefty1 binding on compound microarray – biochemical, small-molecule microarray, 635/667 nm fluorescence, primary screen (AID 1153).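 Also: score merges spot fluorescence with signal-to-noise ratio from the scanned slide images.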 The note with it: higher = more signal.
Assay [3] can be described thus: plasmodial surface anion channel blockers, osmotic lysis – cell-based, P. falciparum Indochina, OD700, 1 h, primary screen (AID 1154). The note with it: P. falciparum Indochina infected RBC osmotic lysis, higher = more signal, called active from +8 up or from −8 down.
Assay [4] in a line: plasmodial surface anion channel blockers, osmotic lysis – cell-based, P. falciparum Indochina, OD700, 2 h, primary screen (AID 1155).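 Also: lysis reports solute entry through the parasite surface anion channel PSAC.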 The following applies: P. falciparum Indochina infected erythrocytes, higher = more signal, called active from +8 up or from −8 down.
The nature of assay [5]: changes in parasitized red cell lysis, either direction – P. falciparum Indochina, OD700, 3 h, PSAC antagonist project, primary screen (AID 1156). The following applies: P. falciparum-infected erythrocytes, osmotic lysis, higher = more signal, called active from +8 up or from −8 down.
The nature of assay [6]: plasmodial surface anion channel blockers, osmotic lysis – cell-based, P. falciparum Indochina, OD700, 18 h, primary screen (AID 1157). The following applies: P. falciparum Indochina infected erythrocytes, osmotic lysis OD700, 18 h; higher = more signal, called active from +8 up or from −8 down.
Assay [7] in a line: S6 kinase pathway phospho-S6 level changes – cell-based, A549, cytoblot, luminescence, serum-stimulated, primary screen (AID 1158).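 Also: serum-stimulated A549 lung adenocarcinoma cells; signal is phosphorylated S6 detected by cytoblot immunostaining with HRP secondary.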 The following applies: 5 h, higher = more signal.
Assay [8] concerns the target NADPH oxidase 2 (Homo sapiens) (UniProt P04839). The experiment in a line: compounds shifting NOX2 Amplex Red fluorescence – cell-based, HEK293-NOX2, PMA-stimulated, NOX inhibitor project, primary screen (AID 1159). Also: test concentration not given here. The following applies: 45 min, higher = more signal, called active from +8 up or from −8 down.
Assay [9] deals with NADPH oxidase 4 (Homo sapiens) (UniProt Q9NPH5). As to the kind of experiment: compounds shifting NOX4 Amplex Red fluorescence – cell-based, HEK293-NOX4, tetracycline-induced, NOX inhibitor project, primary screen (AID 1160). The following applies: HEK293-NOX4, Amplex Red H2O2 fluorescence, 45 min; higher = more signal, called active from +8 up or from −8 down.
Chain of NADPH oxidase 4 (Homo sapiens) (Q9NPH5 whole entry, looked up): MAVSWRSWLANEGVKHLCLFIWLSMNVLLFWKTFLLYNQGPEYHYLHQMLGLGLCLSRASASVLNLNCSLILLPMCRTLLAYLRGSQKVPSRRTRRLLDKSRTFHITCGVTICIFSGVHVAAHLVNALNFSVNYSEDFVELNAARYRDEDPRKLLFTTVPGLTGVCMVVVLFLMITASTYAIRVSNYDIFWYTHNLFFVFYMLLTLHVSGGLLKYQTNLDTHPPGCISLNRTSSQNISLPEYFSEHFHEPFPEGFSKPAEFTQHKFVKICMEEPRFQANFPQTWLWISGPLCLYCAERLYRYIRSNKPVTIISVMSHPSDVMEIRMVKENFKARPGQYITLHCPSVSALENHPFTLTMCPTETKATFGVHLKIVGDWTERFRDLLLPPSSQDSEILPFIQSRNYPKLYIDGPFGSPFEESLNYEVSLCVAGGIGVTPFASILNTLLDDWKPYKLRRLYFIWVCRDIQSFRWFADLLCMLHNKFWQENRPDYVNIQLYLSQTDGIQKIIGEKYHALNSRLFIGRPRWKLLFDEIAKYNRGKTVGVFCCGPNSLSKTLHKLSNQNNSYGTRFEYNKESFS
The target in assay [10] is NADPH oxidase 5 (Homo sapiens) (UniProt Q96PH1). The experiment in a line: compounds shifting NOX5 Amplex Red fluorescence – cell-based, HEK293-NOX5, NOX inhibitor project, primary screen (AID 1161). The note with it: HEK293-NOX5, ionomycin, 45 min, higher = more signal.
Chain of NADPH oxidase 5 (Homo sapiens) (Q96PH1 whole entry, looked up): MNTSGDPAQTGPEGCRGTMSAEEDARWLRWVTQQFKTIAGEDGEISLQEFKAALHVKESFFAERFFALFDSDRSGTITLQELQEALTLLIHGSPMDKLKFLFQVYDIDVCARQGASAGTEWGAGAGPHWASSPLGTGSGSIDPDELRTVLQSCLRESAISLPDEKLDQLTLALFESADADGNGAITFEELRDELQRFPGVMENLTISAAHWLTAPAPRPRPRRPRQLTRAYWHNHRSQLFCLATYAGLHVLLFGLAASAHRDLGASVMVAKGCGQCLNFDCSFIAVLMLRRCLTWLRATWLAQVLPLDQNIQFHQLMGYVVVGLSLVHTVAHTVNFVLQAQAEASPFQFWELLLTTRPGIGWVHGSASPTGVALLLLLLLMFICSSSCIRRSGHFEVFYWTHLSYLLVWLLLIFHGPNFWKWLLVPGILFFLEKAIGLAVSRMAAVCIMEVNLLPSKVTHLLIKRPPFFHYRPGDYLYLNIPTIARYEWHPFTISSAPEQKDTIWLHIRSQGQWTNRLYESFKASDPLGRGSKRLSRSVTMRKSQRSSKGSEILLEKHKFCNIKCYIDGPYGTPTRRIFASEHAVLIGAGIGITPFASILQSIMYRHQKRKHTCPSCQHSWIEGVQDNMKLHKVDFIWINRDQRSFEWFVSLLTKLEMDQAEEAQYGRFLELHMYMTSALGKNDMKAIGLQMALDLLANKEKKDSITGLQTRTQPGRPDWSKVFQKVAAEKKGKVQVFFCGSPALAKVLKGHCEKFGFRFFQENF

Each structure is given as a SMILES string. Activity calls are given as the source filed them.

Chain of NADPH oxidase 2 (Homo sapiens) (P04839 whole entry, looked up): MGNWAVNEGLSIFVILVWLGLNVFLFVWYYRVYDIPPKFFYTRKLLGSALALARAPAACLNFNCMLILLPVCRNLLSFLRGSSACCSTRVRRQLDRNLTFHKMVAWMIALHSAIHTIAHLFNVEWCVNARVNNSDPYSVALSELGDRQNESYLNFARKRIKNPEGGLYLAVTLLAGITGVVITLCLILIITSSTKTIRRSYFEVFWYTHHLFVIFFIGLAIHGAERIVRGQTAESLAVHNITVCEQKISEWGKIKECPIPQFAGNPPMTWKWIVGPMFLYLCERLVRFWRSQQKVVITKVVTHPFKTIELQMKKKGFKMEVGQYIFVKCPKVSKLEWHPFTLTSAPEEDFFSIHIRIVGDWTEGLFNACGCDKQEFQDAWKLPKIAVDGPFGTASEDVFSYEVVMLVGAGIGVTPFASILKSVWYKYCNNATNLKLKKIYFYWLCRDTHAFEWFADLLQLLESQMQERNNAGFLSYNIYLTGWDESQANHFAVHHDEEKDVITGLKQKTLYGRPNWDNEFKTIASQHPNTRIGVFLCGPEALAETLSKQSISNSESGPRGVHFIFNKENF

`COC(=O)[C@@]1(Cc2ccc(OC)cc2)[C@H]2c3cc(C(=O)N(C)C)n(Cc4c(OC)[nH]cc(C)c4=O)c3C[C@H]2CN1C(=O)c1ccccc1`: the z-score in assay [1] is -0.348 (inactive); in assay [3], 0.275 (inactive); in assay [4], -0.997 (inactive); in [5] it was -0.456 (inactive); in assay [6], -2.25 (inactive); in assay [7], 2.46. Also, the z-score in assay [8] was 0.689 (inactive); in assay [9], -0.265 (inactive); in [10] it was -3.64. The composite z-score in [2] turned out to be 0.276.

As for `[N-]=[N+]=NCc1ccccc1C[C@]1(C(=O)O)N=C(c2ccc(OCCCO)cc2)O[C@H]1c1ccccc1CN=[N+]=[N-]`, the z-score is -0.813 (inactive) in [1]; 21.5 (active) in assay [3]; 3.96 (inactive) in assay [4]; 0.649 (inactive) in assay [5]; 0.321 (inactive) in assay [6]; -0.591 in assay [7]. The z-score in [8] is -0.331 (inactive); in [9], 1.11 (inactive); in [10], 2.29. In [2], this compound gave a composite z-score of 0.222.

On to `Cc1ccc(S[C@]2(C(=O)NCc3ccccc3)CC(=O)N(Cc3ccccc3Cl)[C@@H]2c2ccc(CO)cc2I)cc1`, for which the z-score is 0.196 (inactive) in assay [1]; 3.44 (inactive) in assay [3]; 0.68 (inactive) in assay [4]; 1.9 (inactive) in [5]; 0.255 (inactive) in assay [6]; 0.379 in assay [7]. Further, the z-score in assay [8] is 2.76 (inactive); in [9], -0.824 (inactive); in assay [10], 0.774. For the same compound, the composite z-score in assay [2] is 0.0903.

`COc1ccc(C#Cc2ccc3c(c2)[C@]2(C(=O)N3)[C@H](c3ccc(O)cc3)N3[C@H](c4ccccc4)[C@H](c4ccccc4)OC(=O)[C@H]3[C@@H]2C(=O)N2CCCCCCC2)cc1`: the z-score in assay [1] is 0.777 (inactive); in assay [3], -0.212 (inactive); in assay [4], -0.763 (inactive); in assay [5], -0.272 (inactive); in assay [6], -1.29 (inactive); in assay [7], 2.87. In addition, the z-score in assay [8] is 0.723 (inactive); in [9], -0.00989 (inactive); in assay [10] it was 0.855. For the same compound, the composite z-score in assay [2] was found to be 2.53.

Regarding `COCCOC(=O)N1C(=O)[C@@]2(c3cc(C#CCC(C(=O)OC)C(=O)OC)ccc31)[C@H](C(=O)N1CCN(c3ncccn3)CC1)[C@H]1C(=O)O[C@H](c3ccccc3)[C@H](c3ccccc3)N1[C@@H]2c1ccc(OCCO)cc1`, the z-score was 3.02 (inactive) in [1]; 17.3 (active) in assay [3]; 3.12 (inactive) in assay [4]; -0.153 (inactive) in [5]; 0.857 (inactive) in assay [6]; 2.2 in assay [7]. Moreover, the z-score was 1.41 (inactive) in assay [8], 1.43 (inactive) in assay [9] and 0.897 in assay [10]. In [2], the composite z-score is -0.0511.

For the compound `CCOC(=O)C1=CCC(c2ccc(C#N)cc2)N(S(=O)(=O)c2ccc(C)cc2)C1` (stereo not given), the z-score is 0.26 (inactive) in assay [1]; 5.29 (inactive) in [3]; 1.12 (inactive) in [4]; 0.632 (inactive) in assay [5]; 0.557 (inactive) in assay [6]; -0.118 in [7]. Also, the z-score is 0.292 (inactive) in assay [8], 0.62 (inactive) in assay [9] and -0.303 in assay [10]. The compound further gave a composite z-score in [2] of 0.262.

For `Cc1ccc(S[C@]2(C(=O)O)CC(=O)N(C3Cc4ccccc4C3)[C@@H]2c2ccc(CO)cc2I)cc1`, the z-score in assay [1] is -0.453 (inactive); in assay [3], 6.6 (inactive); in assay [4], 1.1 (inactive); in assay [5], 0.356 (inactive); in assay [6] it was 0.474 (inactive); in assay [7], -0.148. Besides, the z-score in assay [8] was 1.84 (inactive); in [9], -2.99 (inactive); in assay [10] it was -1.78. The compound further showed a composite z-score in assay [2] of -0.0559.

As for `CCC(CC)C(O)C1C=CC2C(=O)N(c3ccccc3)C(=O)C2N1Nc1ccc(C#N)cc1` (stereo not given), the z-score in assay [1] is -0.35 (inactive); in assay [3], 15.4 (active); in assay [4] it was 2.91 (inactive); in assay [5], 3.47 (inactive); in [6] it was 1.51 (inactive); in assay [7], -1.11. For the same compound, the z-score in assay [8] is -1.49 (inactive); in assay [9] it was -3.45 (inactive); in [10] it was -3.2. Moreover, in [2], the composite z-score came to 0.675.

Turning to `COCCOC(=O)N1C(=O)[C@@]2(c3cc(C#CCCO)ccc31)[C@H](c1ccc(O)cc1)N1[C@H](c3ccccc3)[C@H](c3ccccc3)OC(=O)[C@H]1[C@@H]2C(N)=O`, the z-score was -0.595 (inactive) in assay [1]; 6.55 (inactive) in [3]; 1.15 (inactive) in [4]; 0.152 (inactive) in assay [5]; 0.311 (inactive) in assay [6]; -0.218 in assay [7]. For the same compound, the z-score in assay [8] is 0.712 (inactive); in assay [9], -0.952 (inactive); in [10], 0.23. For the same compound, the composite z-score in assay [2] was found to be 0.501.

With `O=C(NCc1ccccc1)[C@]1(CCS(=O)(=O)c2ccccc2)N=C(c2ccc(OCCCO)cc2)O[C@@H]1c1ccccc1`, the z-score in [1] is 0.673 (inactive); in [3] it was 24 (active); in assay [4] it was 6.86 (inactive); in assay [5] it was 1.85 (inactive); in assay [6] it was 1.45 (inactive); in assay [7], -0.402. Besides, the z-score is 0.0459 (inactive) in assay [8], 0.902 (inactive) in assay [9] and 0.242 in assay [10]. In [2], this compound gave a composite z-score of -0.345.

Consider `CC(C)(C)OC(=O)CC[C@]1(C(=O)N2CCCCC2)N=C(c2ccc(OCCCO)cc2)O[C@H]1c1ccccc1N=[N+]=[N-]`, for which the z-score in [1] was 1.66 (inactive); in assay [3] it was 32.1 (active); in assay [4] it was 28.8 (active); in assay [5], 2.17 (inactive); in [6], 7.7 (inactive); in assay [7], -0.167. Further, the z-score in [8] is -3.53 (inactive); in [9] it was 0.976 (inactive); in [10], -1.46. In addition, the composite z-score in [2] stood at 0.19.

`COC(=O)[C@@]1(Cc2ccc(OC)cc2)[C@H]2c3cc(C(=O)N4CCCC4)n(Cc4ccccn4)c3C[C@H]2CN1C(=O)c1ccccc1`: the z-score in [1] is -0.824 (inactive); in assay [3], 3.64 (inactive); in assay [4] it was 0.537 (inactive); in [5], 1.1 (inactive); in assay [6], 0.814 (inactive); in assay [7] it was -0.569. Further, the z-score in assay [8] was 0.29 (inactive); in [9] it was -1 (inactive); in assay [10] it was -3.2. Also, in [2], the composite z-score stood at 0.595.
